# Compound activity from PubChem.
# This excerpt belongs to a sample that is enriched for hits.
# Pf Dd2 inh = qHTS Primary assay for Inhibitors of Plasmodium falciparum Dd2 growth in vitro. P. falciparum Dd2 growth, SYBR Green, 72 h. Potency, µM (top dose mostly 28.9 µM), for inactives: at the highest dose activity, negative = inhibition, hits mostly inhibitors. actives 4.3% (n = 120,000). AID 1347417, 2020; active means well fitted inhibition curve with a large enough effect;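 further: plate controls were DMSO vehicle for no effect and reference drug for full effect; nearly all actives have a fitted effect of over 65% in size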
#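 Infected erythrocytes (Dd2, 0.3% parasitemia, 2.5% hematocrit final) are added to compound in RPMI-1640/Albumax II medium, grown 72 h at 37C in low oxygen, then lysed with saponin/Triton-X containing SYBR Green and read by fluorescence.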
# Active calls of the source: *; i = inactive; [ ] = remark or other dose. Potency means the concentration at half of the fitted maximal effect.
SMILES,Pf Dd2 inh
CCC(=O)N1CCN(c2nc3c(s2)CC(C(=O)Nc2cccc(C)c2C)CC3)CC1 (centres undefined),4µM*
COCCn1c(Cn2c(C)cc(=O)n(C)c2=O)nnc1C1CC(N)C1 (centres undefined),-2%
CCOc1ccccc1CN1CCC[C@H]1C(=O)N1CCCCCCNC(=O)CC1,6.3µM*
CCC1CCCCN1CCNC(=O)c1cc2c(s1)CN(C1CCCC1)C2 (centres undefined),6.3µM*
Cc1c(C)n(Cc2ccc(F)cc2)c2ccc(C(=O)N3CCN(c4ccc(Cl)cc4)CC3)cc12,-19%
COc1ccc(C(=O)N[C@@H]2C=C(C(=O)N[C@H](C)C(N)=O)C[C@@H](O)[C@@H]2O)cc1,15%[44.1 µM]
CCOc1ccc(NC(=O)c2c(NC(=O)c3ccncc3)sc3c2CCC(C(C)(C)C)C3)cc1 (centres undefined),i
COc1ccccc1CNC(=O)CC1=C2CCCCC2N(C)C1=O (centres undefined),-2%
CC(C)(C)CN1CCC2(CC1)CN[S+](=O)([O-])c1cccnc1O2,8.9µM*
CCc1ccc(-c2nc3cc(NC(=O)c4ccc(C)c(C)c4)ccc3o2)cc1,-12%
CC(C)Cc1noc(-c2ccc(N3CCC(O)CC3)nc2)n1,-1%
Cc1ccc(-n2ncc(C(=O)NC3CCN(Cc4ccccc4)CC3)c2C2CCN(C(=O)OC(C)(C)C)CC2)cc1C,i
Cc1ccn2cc(C(=O)N3CCC(n4nccc4NC(=O)CC(C)C)CC3)nc2c1,-24%
C[C@@H]1CN(C(=O)Cc2ccc3c(c2)OCO3)C[C@@]1(O)C1CCC1,-13%
COc1ccc2cc1Nc1ccc(cc1)C[C@H](NCc1ccncc1)C(=O)N(C)[C@H](C(=O)NCc1ccc(OC(F)(F)F)cc1)C2,-20%
Cc1cn2nc(C(=O)N3CCN(c4ccccc4)CC3)cc2c(N(C)Cc2ccccc2)n1,-8%
CCC[C@H]1CN(CCS(C)(=O)=O)C[C@@H]1NC(=O)c1ncoc1CC,1%
Cc1ccncc1C(=O)N1CCOc2c(O)cc(-c3ccccc3C)cc2C1,-9%
CCc1c(C)c2ccc(O)c(CN3CCN(c4ccccc4)CC3)c2oc1=O,1.3µM*
C=CCn1cc(CN2CCOC(Cc3cccc(OC)c3)C2)c(C)n1 (centres undefined),-24%
c1ccc(CN2C[C@H]3CCNC[C@H]32)cc1,i
CC(=O)NC[C@H]1CCN(S(=O)(=O)c2cccc(C#N)c2)C[C@H]1N(C)C,0%
Cc1ccc(NC(=O)CCSc2nc(-c3ccco3)cc(C(F)(F)F)n2)cc1F,0.79µM*
Cc1ccccc1C(=O)NC1CCN(c2nc3ncccc3o2)CC1,i
CC(C)C[C@@H]1N[C@H](C(=O)O)Cc2cn(Cc3ccncc3)c3cccc1c23,-5%
SMILES,Pf Dd2 inh
FC(F)(F)c1cccc(C2=NOC3(CCCN(Cc4cccnc4)C3)C2)c1 (centres undefined),-5%
CCOC(=O)c1c(C)[nH]c(C)c1S(=O)(=O)N(C)CC(=O)Nc1cc(Cl)ccc1OC,10µM*
COCCN1C(=O)CS(=O)(=O)C12CCN(C(=O)c1cc(OC)cc(OC)c1)CC2,i
CC(=O)NCCNC(=O)[C@@H]1Cc2cn(Cc3cc(C)on3)c3cccc(c23)[C@H](CC(C)C)N1,i
CN1CCC(NC(=O)c2ccc3c(c2)n(Cc2ccc(F)cc2)c(=O)c2ccnn23)CC1,2.5µM*
Cc1nc(N2CCC(NC(=O)c3ccccc3F)CC2)cc(C(F)(F)F)n1,i
CCC(=O)NCc1cccnc1Oc1ccccc1OC,5%
COc1ccccc1Nc1ncc2c(n1)CCN(Cc1cc(F)cc(F)c1)C2,28%
COc1cccc(C2NC(=O)c3n[nH]c(-c4cccs4)c32)c1 (centres undefined),-14%
Cc1cc2[nH]c(=O)c(=O)[nH]c2cc1S(=O)(=O)N1CCN(c2ccccc2F)CC1,9%
CCCCN(CC)C(=O)C1CCC(CNS(=O)(=O)c2cccc3nsnc23)CC1 (centres undefined),2.8µM*
O=c1oc2c(CN3CCOCC3)c(O)ccc2cc1-c1ccc(Cl)cc1,7.1µM*
O=C(NCCc1ccc(Cl)cc1)C1CCc2nnc(C3CCN(C(=O)c4ccccc4)CC3)n21 (centres undefined),1%
COc1ccc(S(=O)(=O)N[C@H](C)c2onc(-c3ccc(F)cc3)c2C(=O)O)cc1,-16%[44.1 µM]
Cc1cc(N2CCN(C)CC2)nc2ccc(NC(=O)c3ccc(C(C)(C)C)cc3)cc12,6.3µM*
CN(C)Cc1cc(CC2(NCc3ccccc3O)COC2)no1,-20%[44.1 µM]
COc1ccc(C(=O)N2C[C@H](c3nc(-c4ccncc4)no3)[C@@H](C)C2)cc1OC,6%
Cc1noc([C@@H]2CN(C3CCCCC3)C[C@H]2CO)n1,3%
COc1ccc(C2Cn3cnc(C(=O)N4CCC(C(=O)Nc5ccc(C)cc5C)CC4)c3CO2)cc1 (centres undefined),-9%
O=C(NC[C@H]1OC[C@@H](NC2CCC(F)(F)CC2)[C@@H]1O)c1ccncc1,-12%[44.1 µM]
O=C(C1CCCC1)N1CC2(CCCCN2Cc2cccnc2)Cc2ccccc21 (centres undefined),7.9µM*
O=C(Nc1ccc(O)c(-c2nc3ccccc3o2)c1)c1ccc(Br)cc1,2.8µM*
